# Test results published in PubChem BioAssay (NCI).
# Compounds without any hit were thinned out: in the full panel of roughly 83,000, 20% have a hit.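 Values shown are percent growth following 48 h exposure of cells in 96-well plates to a single concentration of compound; below 10 was considered active.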 Values without a mark were called inactive. The source made the active and inactive calls.
# Test system: HCT-15 colon
# Assay: NCI-60 one-dose screen, 48 h (100 = growth as untreated, 0 = no growth, -100 = all killed)
# Details: 10 µM unless noted
# Procedure: Growth inhibition of the HCT-15 human tumor cell line is measured as a screen for anti-cancer activity. Cells are grown in 96 well plates and exposed to the test compound for 48 hours. Compounds are tested at a single concentration, which is 10^-5 M for most compounds. The reported endpoint is percent growth (GI% or GIPRCNT), where numbers from 0 - 100% represent growth inhibition, and numbers from -100% - 0 represent cell death. For example, a value of 40 represents 60% growth inhibition. A value of 0 means no net growth occurred over the course of the experiment. A value of -40 indicates 40% of cells at the beginning of the experiment died by the end of the experiment. A value of -100 means all cells are dead at the end of the experiment.
# NCI-60 Human Tumor Cell Lines Screen was performed using the standard one-dose NCI protocol, which is described in more detail at https://dtp.cancer.gov/discovery_development/nci-60/default.htm.
# Compounds with GIPRCNT values below 10 were considered active. Activity score was based on GIPRCNT using the following formula: […]
# Score is 0 for GIPRCNT values of 100 or above, 50 for GIPRCNT values of 0, and 100 for GIPRCNT values of -100.
row,SMILES,growth
1,CC(=O)c1cc(C(=O)N2c3ccccc3Sc3ccccc32)n2c1ccc1ccccc12,41.6%
2,O=C(CCCCCCNC(=O)C(O)(O)C(F)(F)F)Nc1ccc(-c2ccccc2)cc1,9.19% (active)
3,COc1ccc2[nH]cc(/C=N/Nc3ccnc4cc(Cl)ccc34)c2c1,-88.1% (active)
4,C[C@H](Nc1ncnc2ccc(-c3cnc(Cl)c(NS(C)(=O)=O)c3)cc12)c1ccccc1,-23.7% (active)
5,CN1CCN(c2ccc(Nc3nc(NCCNS(=O)(=O)c4ccccc4)c4sccc4n3)cc2)CC1,95.2%
6,CCc1cc2c(cc1Cl)nc1c(=O)[nH]c(=O)nc-1n2CCOCC(C)C,47.4%
7,COc1cccc(N2CCN(C3=C(Cl)C(=O)c4ncccc4C3=O)CC2)c1,42.3%
8,CCC(=C(c1ccc(OCCN(C)C)cc1)c1ccc(OCCN(C)C)cc1)c1ccc(Cl)cc1,-74.8% (active)
9,CN1CCN(CCCCCC(=O)Nc2nc(-c3cccc(NS(=O)(=O)c4cccc5c(N(C)C)cccc45)c3)cs2)CC1,23.1%
10,CS(=O)(=O)c1ccc(/C(=N/N=C(N)N)c2ccc(Cl)cc2)cc1,81.6%
11,Cc1csc(/N=C(N)/N=C(\N)c2cccc(Br)c2)n1,67%
12,Cc1ccc(C(=O)Nc2ccc(CNCCN3CCNCC3)c(C(F)(F)F)c2)cc1C#Cc1cnc2cccnn12,14.1%
13,N#C/C(=C\c1cccc2c1OCO2)C(=O)Nc1sc2c(c1C#N)CCCC2,102%
14,CN1CCN(Cc2ccc(NC(=O)c3cncc(C#Cc4cnc5ccc(NCCO)nn45)c3)cc2C(F)(F)F)CC1,33.2%
15,Cn1cc(-c2nn3cc(-c4ccncc4)nc3s2)c2cc(F)ccc21,38.7%
16,CCOC(=O)Nc1ccc2c(ccn2C(=O)c2cccc(F)c2)c1,29%
17,COc1ccc(Cn2cc(C#N)c(N)c2C(C)=O)cc1,98.5%
18,CSc1ccc(/C(=N/N=C(N)N)c2ccc(Cl)cc2)cc1,3.54% (active)
19,NCCNC(=O)c1cccc(COc2ccccc2NC(=O)c2cc(Cl)c(Cl)[nH]2)c1,94.3%
20,C#Cc1cc(C(=O)Nc2ccc(CNCCN3CCOCC3)c(C(F)(F)F)c2)ccc1C,88%

row,SMILES,growth
1,CCCCN1C(=O)/C(=c2\sc3n(c2=O)C2C(NN=3)N(CC)C(=O)N2CC)c2cc(C)ccc21 (stereo not given),86.2%
2,C/C(=N\NC(N)=S)c1nnn(-c2ccc([N+](=O)[O-])cc2)c1C,86.9%
3,CCCN1C=C/C(=C\C(=O)n2ccc3ccccc32)c2ccccc21,80.3%
4,Cc1ccc(-c2nc(SCC(=O)c3ccccc3)nc(Nc3ccc(S(N)(=O)=O)cc3)c2C#N)cc1,72.1%
5,CC(=C(c1ccc(OCCCN(C)C)cc1)c1ccc(OCCCN(C)C)cc1)c1ccc(Cl)cc1,41.6%
6,Cn1cc(-c2nnc(N)nc2-c2c[nH]c3ccc(F)cc23)c2cc(Br)ccc21,16.9%
7,COc1ccc(C2CC(c3cccc(OCCCCOc4cccc(C5=NOC(c6ccc(OC)cc6)C5)c4)c3)=NO2)cc1 (stereo not given),77.3%
8,C=C(C)[C@@H]1CC[C@]2(C(=O)N3CCN(C)CC3)CC[C@]3(C)[C@H](CC[C@@H]4[C@@]5(C)CC[C@H](OP(=O)(OCC)OCC)C(C)(C)[C@@H]5CC[C@]43C)[C@@H]12,60.2%
9,CC1=C(C)C(=O)C(Nc2ccc3c(c2)OCCO3)=C(Br)C1=O,98.1%
10,CN(C)CCNc1ccc2ncc(C#Cc3cncc(C(=O)Nc4ccc(CN5CCN(C)CC5)c(C(F)(F)F)c4)c3)n2n1,34.7%
11,O=C(Nc1ccccc1)Nc1nc2ccc([N+](=O)[O-])cc2[nH]1,40.9%
12,N#C/C(=N\Nc1ccc(F)cc1)C(=O)Nc1cc(-c2ccccc2)nn1-c1ccccc1,8.61% (active)
13,C1=CC(c2nn3c(-c4ccccc4)nnc3s2)=Cc2ccccc2O1,23.5%
14,C#C[C@]1(O)CC[C@H]2[C@@H]3CC=C4c5sc(Nc6ccc(C)cn6)nc5CC[C@]4(C)[C@H]3CC[C@@]21C,-45.6% (active)
15,CCCc1[nH]c(-c2cc(N)ccc2Cl)c2c1C(=O)CCCC2,90.6%
16,Cc1ccc2c(n1)C(=O)C(Cl)=C(Nc1cccc(C(F)(F)F)c1)C2=O,-61.1% (active)
17,CCCCCCN1C=C/C(=C\C(=O)n2ccc3ccccc32)c2ccccc21,79.6%
18,Cc1csc(/N=C(N)/N=C(\N)c2cccs2)n1,100%
19,CCCCc1nc2c(N)nc3ccccc3c2n1Cc1cccc(CN)c1,55.9%
20,NS(=O)(=O)c1ccc(Nc2nc(Nc3ccccc3)nc(N3N=C(c4ccc(Cl)cc4)CC3c3ccc(Cl)cc3)n2)cc1 (stereo not given),36.6%
